From PubChem BioAssay
Hits are enriched below; roughly 4% of the tested compounds scored in any of these assays.
Cl transport mod – KCC2 cotransporter modulators, thallium flux, primary screen, cell-based, HEK293 KCC2, FluoZin-2 fluorescence, MLSMR; hit rate 2.2% among 190,000; B-score of Tl+ flux slope (higher = more flux/activation; lower = inhibition) at 10 µM; Solute carrier family 12 member 5 (Homo sapiens), Q9H2X9; KCC2 cells, thallium flux FluoZin-2 fluorescence;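 active = thallium flux slope and its plate-corrected score both differing from the plate sample mean at a set confidence after two filtering rounds, in either direction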;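 note: slope of fluorescence scaled to starting intensity during 10 to 20 s after thallium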
Target sequence (Q9H2X9 whole entry, looked up): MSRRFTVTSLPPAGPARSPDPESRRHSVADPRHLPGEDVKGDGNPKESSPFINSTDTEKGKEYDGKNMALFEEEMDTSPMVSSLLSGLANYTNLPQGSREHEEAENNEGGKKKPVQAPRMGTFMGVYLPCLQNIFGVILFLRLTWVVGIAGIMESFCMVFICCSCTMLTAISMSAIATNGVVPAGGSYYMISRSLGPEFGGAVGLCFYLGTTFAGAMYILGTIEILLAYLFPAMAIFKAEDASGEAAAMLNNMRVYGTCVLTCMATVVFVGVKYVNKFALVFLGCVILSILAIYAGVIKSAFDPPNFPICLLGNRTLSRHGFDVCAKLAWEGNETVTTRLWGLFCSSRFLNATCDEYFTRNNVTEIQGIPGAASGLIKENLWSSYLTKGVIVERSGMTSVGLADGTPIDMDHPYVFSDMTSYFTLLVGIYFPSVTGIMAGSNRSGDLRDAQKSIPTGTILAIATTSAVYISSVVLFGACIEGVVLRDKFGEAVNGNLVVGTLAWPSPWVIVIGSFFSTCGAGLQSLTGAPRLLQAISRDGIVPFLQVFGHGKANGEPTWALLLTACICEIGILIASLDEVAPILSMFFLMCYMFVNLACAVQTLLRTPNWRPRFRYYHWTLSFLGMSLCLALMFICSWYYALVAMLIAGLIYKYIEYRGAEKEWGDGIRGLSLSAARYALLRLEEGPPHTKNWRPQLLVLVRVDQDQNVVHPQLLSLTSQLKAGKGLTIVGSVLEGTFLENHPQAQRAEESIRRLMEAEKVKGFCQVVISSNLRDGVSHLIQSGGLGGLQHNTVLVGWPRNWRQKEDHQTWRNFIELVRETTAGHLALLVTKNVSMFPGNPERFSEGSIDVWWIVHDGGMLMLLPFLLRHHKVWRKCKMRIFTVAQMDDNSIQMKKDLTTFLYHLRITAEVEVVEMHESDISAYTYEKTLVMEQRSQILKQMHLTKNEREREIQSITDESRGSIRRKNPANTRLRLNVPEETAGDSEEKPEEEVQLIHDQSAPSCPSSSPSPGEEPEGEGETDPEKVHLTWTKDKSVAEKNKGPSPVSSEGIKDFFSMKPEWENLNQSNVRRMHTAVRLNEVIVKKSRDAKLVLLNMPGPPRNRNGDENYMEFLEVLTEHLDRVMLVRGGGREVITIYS
Arbovirus anti – antivirals against arbovirus infection, primary screen, cell-based, full library, 10K replicate subset; hit rate 0.37% among 200,000; inhibition, % at 10 µM; arbovirus infection cell-based antiviral screen; AID 1251, 2008; in the data active = inhibition above about 30%
ROMK primary – ROMK potassium channel modulators, primary screen, cell-based, thallium flux, MLSMR library; Tet-inducible ROMK, thallium flux fluorescence; actives lie on both sides; hit rate 2% among 130,000; AID 1918, 2009; B-score at 10 µM;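 active = signal ratio slope over the read window, or its plate-corrected B-score, at least 3 SD from the plate mean, either direction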;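 note: B-score of the F/F0 ratio slope over 7 to 12 s after thallium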
Measles CPE – compounds protecting cells from measles virus cytopathic effect, primary screen, measles RdRp inhibitor project, single point, MLSMR library, absorbance; AID 841, 2007; Measles virus-infected cells, CPE protection; protection (pct of control), % at 4 µM; hit rate 1.5% among 140,000; in the data active = protection mostly above about 24%, no sharp cut-off; inactive = mostly below about 26%
HSV augment – enhancers of HSV replication in host cells, fold increase, host cell viability; hit rate 0.005% among 220,000; maximum fold increase; HSV replication augmentation in cells; in the data active = maximum fold increase above about 1.5; inconclusive = no clear call, values can overlap the other calls; tested in PC3 cells
The depositor's hits bear a star; i = inactive; ? = inconclusive; · = no result shown.

SMILES | Cl transport mod | Arbovirus anti | ROMK primary | Measles CPE | HSV augment
CCc1nc(SCC(=O)N2c3ccccc3CC2C)c2c(C)c(C)sc2n1 (centres undefined) | -1.3 | -8 | · | 27 | i
CCOC(=O)c1nn(-c2cccc(OC)c2)c2nc(Nc3ccccc3)cc(=O)n12 | · | -8 | 0.28 | 5 | i
CC(C)CNC(=O)[C@H](Cc1ccccc1)NC(=O)c1ccco1 | -1.1 | 2 | 3.2* | 8 | i
Cn1c(-c2ccc(N)cc2)nc2ccccc21 | 0.42 | -2 | · | 22* | i
CCCCc1n(CC(=O)c2ccc(Cl)cc2)c2ccccc2[n+]1C | 1.1 | 3 | 1.3 | · | i
CCCCN(C)CCCNC(=O)/C=C1\Sc2ccccc2NC1=O | -1.6 | 3 | · | · | ·
Cc1nn(-c2ccccc2)c(N2CCCCC2)c1/C=N/O | -0.095 | 3 | 0.035 | 54* | i
COc1ccccc1OCC(=O)N/N=C1\CCCCc2ccccc21 | -2.6 | · | · | · | i
COc1ccc(Cl)cc1NC(=O)C(C)OC(=O)c1ccc(NS(=O)(=O)c2ccc3[nH]c(=O)[nH]c3c2)cc1 (centres undefined) | -1.1 | 9 | -1.6 | 48* | i
N#Cc1nc(Cc2cccc3ccccc23)oc1N1CCCCC1 | -6.1* | 3 | -0.14 | 7 | i
Cc1nn(-c2cc(C(F)(F)F)ccc2Cl)c2nc(C(F)(F)F)[nH]c(=O)c12 | -1.5 | 42* | -0.39 | 3 | i
C/C(=N\NS(=O)(=O)c1ccccc1)c1cccc(NC(=O)c2cccc(Cl)c2)c1 | 0.11 | 47* | · | 16 | i
O=C1NC[C@H](c2ccccc2)N(CCc2cccc3ccccc23)C1=O | -1.5 | · | · | · | i
Cc1ccsc1C(=O)NNC(=O)C1CC=CCC1C(=O)O (centres undefined) | 0.84 | 24 | -0.16 | 9 | i
C=CCC1(O)C(=O)N2C(=C1C(=O)OCC)c1ccc3ccccc3c1CC2(C)C (centres undefined) | -0.052 | -8 | · | 61* | ·
O=S(=O)(Nc1ccc(-c2nnc(SCc3ccc(Cl)cc3)o2)cc1)c1ccccc1 | 0.68 | 31* | -0.07 | 26 | i
COc1ccc(-n2c(C)cc(/C=C3\C(=O)NN(c4ccccc4)C3=O)c2C)cc1 | 0.27 | -5 | 0.22 | 99* | i
N#Cc1c(Cl)cccc1N1CCC(C(N)=O)CC1 | -0.19 | · | · | · | i
CCCCC(=O)Nc1ccc(Br)cc1C(=O)O | -0.68 | 8 | · | 55* | i
COc1ccc(N2CCN(C(=O)CN(C3CCCCC3)S(C)(=O)=O)CC2)cc1 | 0.13 | 8 | -0.42 | · | i
S=C(Nc1ccccn1)NC1CCCC1 | 0.38 | 0 | 1.3 | · | i
COC(=O)C1=C(C)N(Cc2ccccc2)C(=O)N[C@H]1c1ccc(Br)cc1 | -0.14 | · | · | · | i
CCOC(=O)c1c(NC(=S)NCC2CCCO2)sc(C)c1C (centres undefined) | 25* | 24 | 3.5* | · | i
Cc1ccc2cc(/C=C3\N=C(c4ccccc4)OC3=O)c(N3CCOCC3)nc2c1 | · | -6 | -5.9* | 4 | i
CCOc1ccc(C(=O)Nc2cccc(C(=O)O)c2)cc1Cl | -0.66 | 8 | 0.0012 | · | i
SMILES | Cl transport mod | Arbovirus anti | ROMK primary | Measles CPE | HSV augment
O=C(CCN=C1NS(=O)(=O)c2ccccc21)N1CCc2ccccc2C1 | -0.27 | 18 | -0.53 | · | i
COc1cccc(CC2(CO)CCCN(Cc3ccc4c(c3)OCCO4)C2)c1 (centres undefined) | · | -2 | 0.026 | · | i
O=C(CNc1cccc2ccccc12)N/N=C/c1ccc([N+](=O)[O-])cc1 | 0.59 | -2 | · | 16 | i
COc1cc2[nH]c(=S)nc(NC3CCCC3)c2cc1OC | -1.9 | 16 | 0.38 | · | i
N#Cc1ccc(OCC(=O)NC2=NCCS2)cc1 | 0.2 | 1 | -0.077 | · | i
Cc1cc(C)c(NC(=S)NC(=O)c2ccc(-c3ccccc3)cc2)c(C)c1 | 1.5 | 30* | · | 8 | i
Cc1ccccc1CS(=O)(=O)c1nnc([C@H](CC(C)C)NC(=O)OC(C)(C)C)o1 | -3.2 | -1 | · | 7 | i
COc1ccc2cc(CN(CCc3ccccc3)Cc3nnnn3Cc3ccco3)c(=O)[nH]c2c1 | -3.1* | -17 | -0.55 | 2 | i
CCCN(CCC)CC(C)(C)NS(=O)(=O)c1ccc(Cl)cc1 | 0.073 | · | · | · | i
CCN(CC)C(=S)NC(=O)c1ccc(Cl)cc1Cl | 12* | -4 | 1.4 | 19 | i
Cc1occc1-c1nnc(SCC(=O)N2CCOCC2)n1CC(C)C | · | 13 | · | 5 | i
Cc1ccc2[nH]c(=O)c(N3CCOCC3)c(-c3ccccc3)c2c1 | 0.89 | 9 | · | 78* | i
CCN(CC)c1ccc(C=C2C(=O)OC3(CCCC3)OC2=O)cc1 | -0.84 | -6 | · | 40* | i
CCOc1ccccc1Nc1nnc(C)c(=O)[nH]1 | · | 1 | 0.075 | 60* | i
Cc1ccc(S(=O)(=O)CC(=O)c2ccc3c(c2)OCCO3)cc1 | 0.58 | · | · | · | i
C/C(=N/NC(=O)c1ccccn1)c1ccco1 | 0.013 | -6 | · | 3 | i
O=C(CCN1CCOCC1)Nc1c(-c2ccccc2)c2cc(Br)ccc2[nH]c1=O | 0.49 | 1 | · | 5 | i
CC(C)=NNc1nc2sc3c(c2c(=O)[nH]1)CC(C)(C)OC3 | 0.51 | -2 | 0.19 | 6 | i
Cc1ccc(CN=C2NC(=O)C(CC(=O)NCCc3ccccc3)S2)cc1 (centres undefined) | -0.74 | 6 | -0.15 | · | i
Cc1sc2nc(C(C)C)nc(SCC(=O)N3c4ccccc4CC3C)c2c1C (centres undefined) | 65* | 5 | 0.33 | 3 | i
CC(=O)c1ccc(NS(=O)(=O)c2cccc(C)c2)cc1 | -0.6 | 8 | -0.63 | 41* | i
CCN(CC)CCn1c(=S)[nH]c2cc(Cl)ccc2c1=O | 25* | 6 | · | 7 | i
COc1ccc(C2OC3=C(Nc4cc(C)c(C)cc4N3)C2=O)cc1 (centres undefined) | -0.067 | · | · | · | i
COC(=O)CNC(=O)Cn1ccc2ccccc2c1=O | -1.1 | 10 | · | 6 | i
CC(C)[C@H](NC(=O)NCc1ccc(F)cc1)C(=O)O | 0.57 | · | · | · | i
COc1ccc(C(=O)Nc2nc(C)c(C(=O)N(C)C)s2)cc1OC | · | 4 | · | 35* | i
O=C(/C=C/c1ccco1)Nc1ccc2nc3n(c(=O)c2c1)CCCC3 | 0.024 | -6 | -0.2 | · | i
Cc1ccc(/C=C/C(=O)c2ccc(N3CCOCC3)cc2)s1 | -0.75 | 3 | 0.91 | · | i
NC(=O)c1ccccc1Nc1nc(NCCO)nc(N2CCCC2)n1 | · | · | · | · | i
N#C/C(=C/c1ccc(N2CCCCC2)o1)C(=O)Nc1ccc2ccccc2c1 | i | -7 | · | 2 | ·
